Consider nine compounds from the supplement of paper PMC7530171.

± gives the standard deviation.

This experiment concerns THP-1 macrophages infected with Mycobacterium tuberculosis H37Rv. Description: intracellular M.tb growth inhibition relative to DMSO (0) and 4 uM bedaquiline (100); higher = stronger inhibition of intracellular bacterial growth. The settings on record: 10 µM; 4 days. The protocol:
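OICR kinase inhibitor library screened in duplicate at 10 uM against THP-1 macrophages (PMA-differentiated) infected with M. tuberculosis H37Rv-pTEC27 (tdTomato RFP), 4 days at 37 C. Rows with complete host cell loss (placeholder inhibition 0, cell loss 100) were removed.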
Regarding `COc1ccc2c(c1)/C(=C/c1cnc[nH]1)C(=O)N2`, the “intracellular M.tb growth inhibition” value is -99.5 ± 38%.

As to `CC(=O)c1c(O)c(C)c(O)c(Cc2c(O)c3c(c(C(=O)/C=C/c4ccccc4)c2O)OC(C)(C)C=C3)c1O` [Rottlerin], the “intracellular M.tb growth inhibition” value is -0.827 ± 1.2%.

Consider `O=C1NC(=O)c2c1c1c3ccccc3[nH]c1c1[nH]c3ccccc3c21` [Arcyriaflavin A], for which the “intracellular M.tb growth inhibition” value is -61.8 ± 87%.

Regarding `C/C(O)=C(\C#N)C(=O)Nc1cc(Br)ccc1Br`, the “intracellular M.tb growth inhibition” value is -33.5 ± 11%.

Turning to `NC(=S)N/N=C/c1coc2ccccc2c1=O.[Cl][Cu][Cl]`, the “intracellular M.tb growth inhibition” value stood at 4.45 ± 6.8%.

On to `Cc1ccccc1-n1c(Cn2cnc3c(N)ncnc32)nc2cccc(C)c2c1=O`, for which the “intracellular M.tb growth inhibition” value was -13.6 ± 20%.

Turning to `N#C/C(=C\c1ccc(O)c(O)c1)C(N)=S`, the “intracellular M.tb growth inhibition” value is -46 ± 15%.

As for `Cn1cc(C2=C(c3cn(C4CCN(Cc5ccccn5)CC4)c4ccccc34)C(=O)NC2=O)c2ccccc21` [Enzastaurin], the “intracellular M.tb growth inhibition” value was -5.94 ± 8.4%.

As for `COC[C@H]1OC(=O)c2coc3c2[C@@]1(C)C1=C(C3=O)[C@@H]2CCC(=O)[C@@]2(C)C[C@H]1OC(C)=O` [Wortmannin], the “intracellular M.tb growth inhibition” value is -159 ± 64%.
